In the supplement of paper PMC10849652:
Of roughly 8,800 targets only a part is listed; those with a hit were picked by preference. About 0.5% of all pairs of compound and target were hits.

Columns and labels:
Assay in all cases: log2 fold change, soluble protein after heating vs DMSO (PISA); higher = thermal stabilisation; K562 lysate, 10 uM; active = over 0.2 and 3.5 SD of the protein, either way, in both replicates (recomputed)
nilotinib = compound: Cc1cn(-c2cc(NC(=O)c3ccc(C)c(Nc4nccc(-c5cccnc5)n4)c3)cc(C(F)(F)F)c2)cn1 [nilotinib]
Method in brief: (§1)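 K562 pellets were dounce-homogenised in PBS pH 7.4 containing 1 mM MgCl2, and the crude extract, at 1 mg/mL protein, was exposed to 10 μM compound for 30 min. Aliquots were heated for 3 min across 48°C-58°C, pooled, brought to 0.5% NP-40 at 4°C and spun at 21,000xg for 90 min, with the supernatant taken as soluble protein. TMTpro 16plex LC-MS/MS with equalised channel sums quantified that protein. Values are log-two fold changes in thermal stability relative to solvent controls, taken from duplicates.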

[1] = compound: Cc1nc(Nc2n[nH]c3c2CN(C(=O)N[C@H](CN(C)C)c2ccccc2)C3(C)C)c2sccc2n1
Method in brief: as §1

dasatinib = compound: Cc1nc(Nc2ncc(C(=O)Nc3c(C)cccc3Cl)s2)cc(N2CCN(CCO)CC2)n1 [dasatinib]
Method in brief: as §1

[2] = compound: Cc1ncc(-c2ccnc(Nc3ccc(S(C)(=O)=O)cc3)n2)n1C(C)C
Method in brief: as §1

[3] = compound: Cn1cc(-c2ccc3c(c2)CCN3C(=O)Cc2cccc(C(F)(F)F)c2)c2c(N)ncnc21
Method in brief: as §1

quisinostat = compound: Cn1cc(CNCC2CCN(c3ncc(C(=O)NO)cn3)CC2)c2ccccc21 [quisinostat]
Method in brief: as §1

tipifarnib = compound: Cn1cncc1[C@@](N)(c1ccc(Cl)cc1)c1ccc2c(c1)c(-c1cccc(Cl)c1)cc(=O)n2C [tipifarnib]
Method in brief: as §1

[4] = compound: NC(=O)Nc1cc(-c2cccc(F)c2)sc1C(=O)N[C@H]1CCCNC1
Method in brief: as §1

[5] = compound: NC(=O)c1cnc(N[C@@H]2CCCC[C@@H]2N)nc1Nc1cccc(-n2nccn2)c1
Method in brief: as §1

[6] = compound: NC1(c2ccc(-c3nc4ccn5c(=O)[nH]nc5c4cc3-c3ccccc3)cc2)CCC1
Method in brief: as §1

Measured: log2 fold change

PRKCD (UniProt Q05655)
Chain of UniProt Q05655 (Q05655 whole entry, looked up): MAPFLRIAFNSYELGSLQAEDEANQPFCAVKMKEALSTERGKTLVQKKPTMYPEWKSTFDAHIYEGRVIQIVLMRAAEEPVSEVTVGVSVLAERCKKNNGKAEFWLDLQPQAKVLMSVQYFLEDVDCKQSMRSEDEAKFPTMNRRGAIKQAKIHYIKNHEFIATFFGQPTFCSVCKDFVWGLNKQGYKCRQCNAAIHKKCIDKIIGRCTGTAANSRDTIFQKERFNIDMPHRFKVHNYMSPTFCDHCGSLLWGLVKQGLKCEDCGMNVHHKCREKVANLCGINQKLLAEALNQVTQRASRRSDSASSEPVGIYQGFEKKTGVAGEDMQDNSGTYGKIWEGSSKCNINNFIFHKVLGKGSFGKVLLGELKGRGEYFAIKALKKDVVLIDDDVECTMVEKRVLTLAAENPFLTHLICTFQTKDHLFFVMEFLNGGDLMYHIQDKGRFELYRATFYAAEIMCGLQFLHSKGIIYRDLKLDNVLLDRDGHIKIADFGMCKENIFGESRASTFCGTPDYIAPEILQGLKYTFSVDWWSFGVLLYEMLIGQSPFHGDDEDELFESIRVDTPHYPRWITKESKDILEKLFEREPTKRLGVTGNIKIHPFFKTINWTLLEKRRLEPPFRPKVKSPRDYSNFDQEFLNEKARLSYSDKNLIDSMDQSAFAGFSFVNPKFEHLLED
inactive: nilotinib 0.002 | [1] 0.193 | dasatinib -0.053 | [2] 0.056 | [3] 0 | quisinostat 0.002 | tipifarnib -0.013 | [4] -0.013 | [5] 0.218 | [6] 0.021

PLK1 (UniProt P53350)
inactive: nilotinib 0.014 | [1] -0.073 | dasatinib -0.004 | [2] 0.008 | [3] -0.015 | quisinostat -0.021 | tipifarnib 0.032 | [4] -0.193 | [5] -0.043 | [6] 0.01

PCBD2 (UniProt Q9H0N5)
inactive: nilotinib 0.01 | [1] -0.045 | dasatinib 0.011 | [2] -0.063 | [3] 0.051 | quisinostat -0.08 | tipifarnib -0.101 | [4] 0.033 | [5] 0.069 | [6] -0.066

PPP1R11 (UniProt O60927)
Chain of UniProt O60927 (O60927 whole entry, looked up): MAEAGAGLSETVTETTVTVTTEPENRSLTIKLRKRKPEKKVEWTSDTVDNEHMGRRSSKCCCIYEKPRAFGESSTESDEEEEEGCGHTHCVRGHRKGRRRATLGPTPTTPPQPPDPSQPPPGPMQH
inactive: nilotinib -0.03 | [1] 0.035 | dasatinib -0.051 | [2] 0.074 | [3] -0.055 | quisinostat -0.131 | tipifarnib -0.001 | [4] 0.01 | [5] -0.067 | [6] 0.078

PCBP2 isoform 8 (UniProt Q15366)
inactive: nilotinib 0.059 | [1] 0.069 | dasatinib -0.057 | [2] 0.04 | [3] 0.003 | quisinostat 0.133 | tipifarnib 0.015 | [4] 0.055 | [5] -0.091 | [6] -0.049

PIR (UniProt O00625)
Chain of UniProt O00625 (O00625 whole entry, looked up): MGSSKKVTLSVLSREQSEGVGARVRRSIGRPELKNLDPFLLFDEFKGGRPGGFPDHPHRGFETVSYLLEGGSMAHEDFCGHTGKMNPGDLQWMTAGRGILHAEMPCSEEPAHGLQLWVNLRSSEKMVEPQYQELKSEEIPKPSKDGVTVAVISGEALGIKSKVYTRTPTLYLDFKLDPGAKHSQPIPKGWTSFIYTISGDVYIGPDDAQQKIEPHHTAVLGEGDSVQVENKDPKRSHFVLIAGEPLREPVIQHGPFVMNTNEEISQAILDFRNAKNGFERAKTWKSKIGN
inactive: nilotinib 0.011 | [1] -0.011 | dasatinib 0.027 | [2] 0.012 | [3] 0.023 | quisinostat 0.011 | tipifarnib 0.005 | [4] 0.02 | [5] -0.009 | [6] -0.046

PFKP (UniProt Q01813)
Chain of UniProt Q01813 (Q01813 whole entry, looked up): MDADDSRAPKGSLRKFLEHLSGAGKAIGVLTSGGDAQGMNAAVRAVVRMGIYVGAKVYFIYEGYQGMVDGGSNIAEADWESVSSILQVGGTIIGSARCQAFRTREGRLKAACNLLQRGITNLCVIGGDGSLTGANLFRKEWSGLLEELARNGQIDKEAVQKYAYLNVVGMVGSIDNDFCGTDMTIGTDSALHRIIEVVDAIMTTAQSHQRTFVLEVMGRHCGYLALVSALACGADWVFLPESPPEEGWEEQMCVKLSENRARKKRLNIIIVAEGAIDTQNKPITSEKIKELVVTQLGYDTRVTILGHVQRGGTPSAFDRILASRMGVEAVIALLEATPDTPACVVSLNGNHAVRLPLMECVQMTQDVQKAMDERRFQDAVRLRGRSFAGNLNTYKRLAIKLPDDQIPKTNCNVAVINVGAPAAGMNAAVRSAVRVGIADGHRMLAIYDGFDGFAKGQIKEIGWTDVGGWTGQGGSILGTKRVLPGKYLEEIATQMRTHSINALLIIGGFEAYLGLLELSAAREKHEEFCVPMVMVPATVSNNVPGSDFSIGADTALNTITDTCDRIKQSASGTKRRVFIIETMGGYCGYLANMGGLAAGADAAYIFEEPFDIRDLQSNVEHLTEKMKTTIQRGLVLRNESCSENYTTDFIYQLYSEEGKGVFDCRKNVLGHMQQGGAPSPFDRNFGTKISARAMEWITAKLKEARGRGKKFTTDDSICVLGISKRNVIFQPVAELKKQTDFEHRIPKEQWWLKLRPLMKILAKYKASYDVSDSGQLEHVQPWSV
inactive: nilotinib 0.026 | [1] -0.014 | dasatinib 0.012 | [2] 0.003 | [3] 0.009 | quisinostat 0.024 | tipifarnib 0.016 | [4] 0 | [5] -0.008 | [6] -0.004

PFDN2 (UniProt Q9UHV9)
inactive: nilotinib -0.011 | [1] 0.013 | dasatinib 0.008 | [2] -0.045 | [3] -0.019 | quisinostat 0.037 | tipifarnib 0 | [4] -0.018 | [5] -0.028 | [6] 0.053

PRRC2A (UniProt P48634)
inactive: nilotinib -0.044 | [1] 0.01 | dasatinib 0.004 | [2] 0.002 | [3] -0.003 | quisinostat 0.015 | tipifarnib -0.036 | [4] 0.059 | [5] -0.011 | [6] 0.02

PIGO (UniProt Q8TEQ8)
inactive: nilotinib -0.019 | [1] 0.055 | dasatinib -0.032 | [2] -0.19 | [3] 0.079 | quisinostat -0.119 | tipifarnib 0.013 | [4] 0.301 | [5] 0.059 | [6] 0.041

PDAP1 (UniProt Q13442)
Chain of UniProt Q13442 (Q13442 whole entry, looked up): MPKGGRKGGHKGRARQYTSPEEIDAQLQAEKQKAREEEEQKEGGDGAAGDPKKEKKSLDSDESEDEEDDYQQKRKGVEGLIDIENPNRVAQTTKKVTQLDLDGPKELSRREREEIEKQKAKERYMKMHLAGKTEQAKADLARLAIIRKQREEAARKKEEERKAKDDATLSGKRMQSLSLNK
inactive: nilotinib 0 | [1] 0.002 | dasatinib 0.066 | [2] -0.01 | [3] -0.009 | quisinostat 0.013 | tipifarnib 0.044 | [4] 0.017 | [5] -0.016 | [6] -0.032

PYURF (UniProt Q96I23)
Chain of UniProt Q96I23 (Q96I23 whole entry, looked up): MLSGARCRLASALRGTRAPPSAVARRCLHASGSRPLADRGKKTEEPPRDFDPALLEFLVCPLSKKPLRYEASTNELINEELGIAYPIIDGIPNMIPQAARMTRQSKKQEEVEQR
inactive: nilotinib -0.03 | [1] 0.051 | dasatinib 0.002 | [2] 0.004 | [3] 0.048 | quisinostat 0.011 | tipifarnib -0.009 | [4] -0.075 | [5] -0.064 | [6] -0.006

PRKAR2B (UniProt P31323)
Chain of UniProt P31323 (P31323 whole entry, looked up): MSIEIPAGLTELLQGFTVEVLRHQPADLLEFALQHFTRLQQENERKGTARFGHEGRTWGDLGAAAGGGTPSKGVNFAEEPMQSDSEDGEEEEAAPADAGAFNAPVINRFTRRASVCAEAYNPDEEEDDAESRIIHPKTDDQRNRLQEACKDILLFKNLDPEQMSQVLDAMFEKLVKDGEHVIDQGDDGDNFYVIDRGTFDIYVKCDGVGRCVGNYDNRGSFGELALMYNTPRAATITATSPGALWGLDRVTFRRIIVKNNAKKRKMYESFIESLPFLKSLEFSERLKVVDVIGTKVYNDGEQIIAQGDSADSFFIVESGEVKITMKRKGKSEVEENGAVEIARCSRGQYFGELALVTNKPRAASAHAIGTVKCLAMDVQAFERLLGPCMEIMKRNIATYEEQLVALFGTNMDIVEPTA
inactive: nilotinib 0.023 | [1] -0.078 | dasatinib -0.104 | [2] 0.013 | [3] 0.031 | quisinostat 0.073 | tipifarnib 0.019 | [4] -0.1 | [5] -0.028 | [6] 0.013

PHC1 (UniProt P78364)
Chain of UniProt P78364 (P78364 whole entry, looked up): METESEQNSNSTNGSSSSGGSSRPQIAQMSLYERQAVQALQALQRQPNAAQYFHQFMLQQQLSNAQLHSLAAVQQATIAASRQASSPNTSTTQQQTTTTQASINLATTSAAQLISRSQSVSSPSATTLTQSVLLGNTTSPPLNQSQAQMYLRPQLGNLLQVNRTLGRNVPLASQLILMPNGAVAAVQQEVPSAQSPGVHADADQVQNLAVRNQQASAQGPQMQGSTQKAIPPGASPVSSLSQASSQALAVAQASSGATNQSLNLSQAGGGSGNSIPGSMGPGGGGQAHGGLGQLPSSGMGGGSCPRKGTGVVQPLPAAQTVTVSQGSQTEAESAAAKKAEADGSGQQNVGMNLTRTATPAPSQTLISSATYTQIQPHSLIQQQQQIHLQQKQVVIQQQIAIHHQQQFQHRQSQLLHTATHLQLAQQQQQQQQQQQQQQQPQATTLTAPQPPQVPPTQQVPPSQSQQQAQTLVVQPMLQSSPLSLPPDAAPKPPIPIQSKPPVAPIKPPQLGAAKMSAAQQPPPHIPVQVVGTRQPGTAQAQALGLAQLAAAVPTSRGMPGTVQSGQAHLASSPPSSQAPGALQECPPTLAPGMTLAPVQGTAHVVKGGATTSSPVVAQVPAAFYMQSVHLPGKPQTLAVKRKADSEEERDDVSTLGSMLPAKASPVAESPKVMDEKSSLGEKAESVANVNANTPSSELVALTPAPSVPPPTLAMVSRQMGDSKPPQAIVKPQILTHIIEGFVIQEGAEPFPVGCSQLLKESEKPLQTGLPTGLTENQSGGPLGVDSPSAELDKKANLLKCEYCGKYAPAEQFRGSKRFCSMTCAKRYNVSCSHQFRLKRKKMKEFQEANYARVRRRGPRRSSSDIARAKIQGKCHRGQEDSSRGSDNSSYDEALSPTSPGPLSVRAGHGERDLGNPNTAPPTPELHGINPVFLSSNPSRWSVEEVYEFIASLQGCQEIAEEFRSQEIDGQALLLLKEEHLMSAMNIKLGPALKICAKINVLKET
inactive: nilotinib 0.054 | [1] 0.023 | dasatinib 0.087 | [2] -0.024 | [3] -0.049 | quisinostat -0.003 | tipifarnib -0.02 | [4] 0.003

PRMT5 (UniProt O14744)
inactive: nilotinib 0 | [1] 0.005 | dasatinib 0.094 | [2] -0.024 | [3] -0.028 | quisinostat -0.027 | tipifarnib 0 | [4] 0.035 | [5] -0.015 | [6] -0.019

POLR3E (UniProt Q9NVU0)
inactive: nilotinib 0.017 | [1] -0.054 | dasatinib -0.035 | [2] -0.018 | [3] 0.018 | quisinostat -0.023 | tipifarnib 0.04 | [4] 0.037 | [5] 0.009 | [6] -0.001

PCBP2 isoform 3 (UniProt Q15366)
inactive: nilotinib 0.019 | [1] -0.012 | dasatinib -0.019 | [2] 0.015 | [3] 0.039 | quisinostat 0.044 | tipifarnib 0.005 | [4] 0 | [5] 0.005 | [6] 0.072

PIK3CB (UniProt P42338)
Chain of UniProt P42338 (P42338 whole entry, looked up): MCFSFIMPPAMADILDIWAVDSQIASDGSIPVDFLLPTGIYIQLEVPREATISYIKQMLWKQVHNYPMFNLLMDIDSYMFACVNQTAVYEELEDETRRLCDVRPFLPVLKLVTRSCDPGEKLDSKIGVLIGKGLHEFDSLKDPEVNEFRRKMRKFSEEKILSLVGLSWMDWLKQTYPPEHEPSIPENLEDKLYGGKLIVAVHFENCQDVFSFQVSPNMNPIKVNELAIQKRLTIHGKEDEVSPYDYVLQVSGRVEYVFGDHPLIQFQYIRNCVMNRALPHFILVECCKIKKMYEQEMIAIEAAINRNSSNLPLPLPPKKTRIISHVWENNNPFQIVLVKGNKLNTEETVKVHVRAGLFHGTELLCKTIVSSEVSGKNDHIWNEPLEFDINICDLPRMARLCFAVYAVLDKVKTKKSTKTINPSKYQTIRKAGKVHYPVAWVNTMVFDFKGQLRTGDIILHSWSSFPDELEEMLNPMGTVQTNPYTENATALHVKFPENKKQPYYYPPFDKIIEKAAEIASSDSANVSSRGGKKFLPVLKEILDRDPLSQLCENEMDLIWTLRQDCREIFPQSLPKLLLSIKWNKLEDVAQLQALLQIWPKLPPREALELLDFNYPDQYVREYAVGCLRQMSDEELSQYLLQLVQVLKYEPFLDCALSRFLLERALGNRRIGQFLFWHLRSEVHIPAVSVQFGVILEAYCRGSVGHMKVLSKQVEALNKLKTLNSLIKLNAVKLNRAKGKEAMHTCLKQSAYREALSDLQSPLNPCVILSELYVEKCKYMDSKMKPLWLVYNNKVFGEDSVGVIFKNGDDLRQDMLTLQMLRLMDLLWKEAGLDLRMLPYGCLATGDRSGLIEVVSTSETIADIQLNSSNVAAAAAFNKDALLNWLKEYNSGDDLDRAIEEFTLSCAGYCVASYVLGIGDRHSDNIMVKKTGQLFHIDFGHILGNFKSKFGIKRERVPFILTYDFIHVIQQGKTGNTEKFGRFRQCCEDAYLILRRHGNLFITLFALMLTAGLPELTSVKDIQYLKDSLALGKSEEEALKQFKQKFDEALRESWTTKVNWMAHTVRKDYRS
inactive: nilotinib 0.015 | [1] 0.021 | dasatinib -0.072 | [2] 0.094 | [3] 0.055 | quisinostat -0.05 | tipifarnib -0.032 | [4] 0.053 | [5] 0.015
active: [6] 0.44

PITRM1 isoform 2 (UniProt Q5JRX3)
inactive: nilotinib 0.014 | [1] -0.035 | dasatinib 0.011 | [2] -0.021 | [3] -0.002 | quisinostat 0.021 | tipifarnib 0.013 | [4] 0.005 | [5] 0 | [6] -0.008

PTK2 (UniProt Q05397)
inactive: nilotinib -0.032 | [1] 0.235 | dasatinib 0.083 | [2] 0.078 | [3] 0.18 | quisinostat -0.038 | tipifarnib -0.046 | [4] 0.373 | [5] 0.081 | [6] 0.021

PRKCA (UniProt P17252)
active: [5] 0.408
inactive: nilotinib -0.008 | [1] 0.227 | dasatinib -0.028 | [2] 0.095 | [3] -0.056 | quisinostat -0.035 | tipifarnib 0 | [4] -0.067 | [6] -0.006

PRG4 (UniProt Q92954)
inactive: nilotinib -0.092 | [1] 0.196 | dasatinib -0.028 | [2] 0.196 | [3] 0.024 | quisinostat -0.285 | tipifarnib 0.17 | [4] 0.057 | [5] -0.09

PHLDB1 (UniProt Q86UU1)
inactive: nilotinib -0.035 | [1] -0.012 | dasatinib 0.002 | [2] -0.006 | [3] -0.046 | quisinostat -0.243 | tipifarnib -0.003 | [4] 0.028 | [5] -0.036 | [6] 0.004

PRKACB isoform 2 (UniProt P22694)
active: [1] 0.818 | [4] 0.538
inactive: nilotinib -0.076 | dasatinib 0.025 | [2] 0.091 | [3] -0.028 | quisinostat -0.033 | tipifarnib -0.063 | [5] 0.177 | [6] -0.025

POLD3 (UniProt Q15054)
inactive: nilotinib 0.03 | [1] -0.014 | dasatinib -0.002 | [2] 0.029 | [3] 0.007 | quisinostat -0.049 | tipifarnib 0.002 | [4] 0.013 | [5] 0.018 | [6] -0.027

PCYT1B (UniProt Q9Y5K3)
inactive: nilotinib -0.079 | [1] -0.003 | dasatinib 0 | [2] 0.022 | [3] -0.026 | quisinostat 0.039 | tipifarnib 0.047 | [4] -0.023 | [5] -0.008 | [6] 0.054

PPCDC (UniProt Q96CD2)
Chain of UniProt Q96CD2 (Q96CD2 whole entry, looked up): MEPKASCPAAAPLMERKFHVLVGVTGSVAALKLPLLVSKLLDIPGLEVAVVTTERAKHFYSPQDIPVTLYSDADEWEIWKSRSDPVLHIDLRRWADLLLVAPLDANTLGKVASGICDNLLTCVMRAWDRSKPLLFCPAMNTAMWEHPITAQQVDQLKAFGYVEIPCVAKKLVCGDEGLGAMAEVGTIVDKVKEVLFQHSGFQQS
inactive: nilotinib -0.002 | [1] -0.014 | dasatinib -0.06 | [2] -0.017 | [3] -0.04 | quisinostat -0.015 | tipifarnib 0.022 | [4] 0.013 | [5] 0 | [6] 0.047

PLA2G4B isoform 6 (UniProt P0C869)
active: quisinostat -0.671
inactive: nilotinib -0.177 | [1] 0.259 | dasatinib -0.1 | [2] -0.326 | [3] -0.047 | tipifarnib 0.022 | [4] 0.158 | [5] 0.006 | [6] -0.073
